# Records with an inconclusive call do not appear. Unmarked numbers belong to inactive results. The source made the active and inactive calls. The call rests on the fitted dose curve; in most records, active means well fitted inhibition curve with a large enough effect; inconclusive means small, poorly fitted or top-dose-only effect; inactive means flat fitted curve, though single readings scatter. Where a SMILES comes first, the peptide text is derived from it. [ ]: non-standard residue; d: D form. PhLac = O=C(O)[CH](O)Cc1ccccc1; NMeV = CN[CH](C(=O)O)C(C)C
# System: CRL-7250
# Experiment: Cytotoxic Profiling of Annotated Libraries Using Quantitative High-Throughput Screening (AID 1296008); further: nearly all actives have a fitted effect of over 60% in size
# Conditions: Five cell lines viability, CellTiter-Glo ATP luminescence, 48-72 h; max response: stronger effect = lower value
# Procedure, shortened: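 Compounds were pin-transferred onto cells and incubated 48 or 72 hr at 37 degree Celsius, 95% humidity. CellTiter-Glo was added, plates sat 10 min at room temperature, then ATP-coupled luminescence was imaged as the viability read-out.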
# On the % scale 0 is the no-effect control and ±100 the full control effect.
SMILES,outcome,max response [%]
C=C1CCC2C(C)(C)CC(=O)CC2(C)C1CCC(C)CCOC(C)=O (stereo not given),inactive,
CC1CC(O)C2(C)C(C(=O)O)=CCCC2C1(C)CCc1ccoc1 (stereo not given),,0.739
CO[C@H]1C=C2C(CC[C@H](O[C@@H]3O[C@H](CO)[C@@H](O)[C@@H](O)[C@H]3O)C2(C)C)[C@]2(C)CC[C@]3(C)C([C@H](C)C(O)C(C=C(C)C)O[C@@H]4O[C@H](CO)[C@@H](O)[C@@H](O)[C@H]4O)CC[C@@]3(C)C12 (stereo not given in full),,-4.36
CC12CCC3C(C)(C)C(O)CCC3(C)C1Cc1c(oc(C(=O)O)cc1=O)O2 (stereo not given),inactive,
C=C1C[C@]23C[C@H]1CC[C@H]2[C@]1(C)CCC[C@@]2(CO)C(=O)O[C@H]([C@H]21)[C@@H]3O,,-1.22
CC(C)C(C(=O)N1CCCC1C(=O)O)N(C)C(=O)C(O)Cc1ccccc1 (stereo not given) (H-[PhLac]-[NMeV]-Pro-OH; configuration not given here),inactive,
CC(C)[C@@H](C)/C=C/[C@@H](C)[C@H]1CC[C@H]2C3=CC=C4C[C@@H](O)CC[C@]4(C)[C@H]3CC[C@]12C,,-9.59
CC1CCC2C(C)(C)C(O)CCC2(C)C12Cc1c(O)cc3c(c1O2)CN(C(CCC(N)=O)C(=O)O)C3=O (stereo not given),,0.113
COc1ccccc1CC(C(=O)O)N(C)C(=O)c1ccccc1 (stereo not given),,0.437
CC1OC(OC2C(CO)OC(OCC3OC(OC(=O)C45CCC(C)(C)CC4C4=CCC6C7(C)CCC(OC8OC(C(=O)O)C(O)C(OC9OC(CO)C(O)C(O)C9O)C8O)C(C)(C)C7CCC6(C)C4(C)CC5)C(O)C(O)C3O)C(O)C2O)C(O)C(O)C1O (stereo not given),inactive,
